Screening data: PubChem BioAssay, The Scripps Research Institute Molecular Screening Center
FBW7 act – human FBW7 E3 ligase activation, primary screen; Q969H0; AlphaScreen FBW7–phospho-cyclin E peptide binding, activator screen; normalized activity (activation), % at 26.1 µM; 650,000 compounds, 0.13% hits; AID 1259310; in the data active = normalized activity above about 1.9%;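 also: purified mutant Fbw7 with reduced substrate affinity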
GPR151 activ – activates the human receptor GPR151 | Q8TDV0 | PathHunter beta-arrestin GPR151 cells, luminescence | activation, % at 11.2 µM | 650,000 compounds, 1% hits; in the data active = activation above about 4.9%;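 also: 0% = median of compound wells and 100% = cells with positive control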
TEAD-YAP block – TEAD-YAP interaction inhibition. 640,000 compounds, 1.4% hits. AID 1259422. HEK-TIYL cells, TEAD-Gal4/YAP UAS-luciferase luminescence. inhibition, % at 9.12 µM; in the data active = inhibition above about 32%;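 also: 0% = median of test compound wells and 100% = reference inhibitor wells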
MITF primary – human MITF inhibition, primary screen. AID 1259374. AlphaScreen MITF homodimerization, bead proximity signal. inhibition, % at 2.6 µM. O75030. 650,000 compounds, 0.91% hits; in the data active = inhibition above about 50%;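 also: 0% = vehicle wells with protein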
GPR151 confirm – confirmation of human GPR151 activators; shares compounds with GPR151 activ; 6,700 tested, under 10 active; AID 1508609; activation, % at 11.2 µM; GPR151 PathHunter beta-arrestin cells, luminescence, 90 min; % of EA-reagent control over plate median;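 active = mean percent activation across replicates above the confirmation screen cutoff of 4.91%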
GPR119 counter – activates human GPR119 in a GPR151 counter-screen; shares compounds with GPR151 activ; GPR119 PathHunter beta-arrestin cells, luminescence, 90 min; 0 = compound-well median, 100 = enzyme-acceptor control; activation, % at 11.2 µM; 6,700 compounds, 0.3% hits; AID 1508611;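 active = mean percent activation in the counterscreen above 29.09%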;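 also: counterscreen on off-target GPR119 to flag nonselective hits from the GPR151 activator screen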
Target sequence (Q8TDV5 whole entry, looked up): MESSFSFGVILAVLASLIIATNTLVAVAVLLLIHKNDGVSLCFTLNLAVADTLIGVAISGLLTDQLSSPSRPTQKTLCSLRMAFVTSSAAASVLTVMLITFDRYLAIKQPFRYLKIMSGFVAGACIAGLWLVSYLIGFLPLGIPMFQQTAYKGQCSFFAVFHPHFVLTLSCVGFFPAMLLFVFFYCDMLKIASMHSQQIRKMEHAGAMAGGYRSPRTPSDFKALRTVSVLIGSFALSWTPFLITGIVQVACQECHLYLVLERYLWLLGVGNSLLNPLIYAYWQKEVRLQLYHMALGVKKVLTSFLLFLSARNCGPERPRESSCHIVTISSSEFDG
* = called active by the depositor; · = no result shown. In the library only some 3.4% were active in any assay of this set; here they are far more common.

SMILES	FBW7 act	GPR151 activ	TEAD-YAP block	MITF primary	GPR151 confirm	GPR119 counter
CN1CCN(Cc2c(O)ccc3c(=O)c(Oc4ccc(-c5ccccc5)cc4)c(C(F)(F)F)oc23)CC1	0.1	-0.9	-3.2	13.3	·	·
Cc1cccc(C(=O)Nn2c(-c3ccncc3)nc3ccccc3c2=O)c1	-0.2	0.9	-1.6	-0.1	·	·
O=C(NCc1ccccc1)c1ccc2nc(N3CCc4ccccc4C3)sc2c1	-0.1	5.6*	-62.8	-0.7	0.4	-0.5
CN1CCN(C(=S)C(=O)NCc2ccc3c(c2)OCO3)CC1	-0.1	1.5	5.2	-5.5	·	·
CN(C)CCCNc1ccc(S(N)(=O)=O)cc1[N+](=O)[O-]	0.7	5.7*	1.6	8.3	0.4	3.3
CCOC(=O)c1sc2nc(SCC(=O)c3ccc(Br)cc3)n(CCC3=CCCCC3)c(=O)c2c1C	-0.1	1.4	-0.1	10.2	·	·
O=C(NCCN1CCOCC1)C1CCN(c2ccc(Nc3ccc(C(F)(F)F)cc3)nn2)CC1	-0.1	0.8	-8.9	2.8	·	·
Nc1nnc(-c2ccc(C(=O)O)cc2)s1	0.4	7.6*	-4.9	5.2	0.7	0.2
CCOC(=O)c1cnc2ccc(OC)cc2c1Nc1ccccc1C(=O)O	-0.1	5.6*	-1.4	-8.7	-0.4	-3.7
Cc1cc(C)n2nc(C(=O)N/N=C/c3cc([N+](=O)[O-])ccc3O)nc2n1	-0.8	5.8*	2.4	3.2	-0.6	-2.9
O=S(=O)(NCc1csc(-c2cccnc2)n1)c1ccc(Br)cc1	-0.1	5.6*	-8.9	11.4	-0.1	-9.9
CCC(C)NC(=O)Cn1nc(-c2ccccc2)ccc1=O (stereo unspecified)	-0.1	8.5*	4.5	7.0	-0.1	-1.0
O=C1CSC2(C(=O)Nc3ccccc32)N1c1cccc(C(F)(F)F)c1 (stereo unspecified)	-0.4	0.0	-2.6	-2.4	·	·
COc1ccc(COC(=O)C2=C(C)NC3=C(C(=O)CCC3)C2c2ccccc2Br)cc1 (stereo unspecified)	0.2	-2.0	-1.4	-3.6	·	·
CCOc1cc(CN2CCN(Cc3ccc(F)cc3)CC2)ccc1OC	-0.1	4.3	-4.7	33.8	·	·
CCOc1ccccc1C1NC(=O)NC(C)=C1C(=O)OCc1ccc2c(c1)OCO2 (stereo unspecified)	-0.1	-0.8	7.1	19.3	·	·
O=C(NC1CCSC1=O)C1CN(C(=O)c2ccc(F)c(F)c2)C1 (stereo unspecified)	0.1	8.2*	0.7	-0.7	0.1	-4.4
N#CCn1cnc2c(nnn2-c2cccc(F)c2)c1=O	-0.1	6.1*	9.7	-3.5	-0.3	-6.6
O=C(CSc1nnnn1C1CCCCC1)c1ccccc1	0.1	0.0	-1.2	5.5	·	·
Cc1ccccc1-c1nc(-c2ccc(Br)cc2)no1	-0.3	0.8	-8.2	0.4	·	·
Cc1cc(N)n(-c2ccccc2C(F)(F)F)n1	0.0	0.2	5.5	14.6	·	·
COc1ccccc1OCc1nnc(SCCN2CCOCC2)o1	-0.3	5.9*	6.7	-1.6	0.6	7.4
Cc1ccc(-n2nnnc2SCC(=O)Nc2nn(-c3ccccc3)nc2C(N)=O)cc1C	-0.1	1.3	15.3	3.8	·	·
O=C(NCc1cccnc1)c1cc(-c2ccc(F)cc2)no1	-0.2	5.0*	-23.1	13.5	0.1	-5.5
O=C(Nc1ccc2c(c1)OCCO2)c1ccccc1	0.1	-0.5	11.8	10.0	·	·
SMILES	FBW7 act	GPR151 activ	TEAD-YAP block	MITF primary	GPR151 confirm	GPR119 counter
COc1cc(C2C(C#N)=C(N)Oc3n[nH]c(-c4cccc([N+](=O)[O-])c4)c32)cc(OC)c1OC(C)=O (stereo unspecified)	-0.2	-0.9	-7.7	-6.4	·	·
COc1ccc(CCNc2cc(N3CCN(C(=O)c4cccc(Br)c4)CC3)ccc2[N+](=O)[O-])cc1OC	-0.1	1.4	-2.8	13.1	·	·
CCCNC(=O)c1ccc2nc(-c3ccc(OC)cc3)sc2c1	0.1	11.4*	-18.6	5.2	-0.8	-4.9
CC(C)=CCN1CCN(Cc2ccc3nonc3c2)CC1CCO (stereo unspecified)	0.1	5.4*	3.0	2.7	-0.8	-19.9
CC1(C)C(=O)Nc2ccccc2N1C(=O)CN1C(=O)c2ccccc2C1=O	-0.2	0.1	-3.6	-3.0	·	·
CCN1C(=O)/C(=C\c2ccc3sc(C)nc3c2)SC1=S	-0.1	1.0	-0.9	8.3	·	·
CCOc1ccc(-c2nnn(CC(C)=O)n2)cc1	-0.2	10.0*	-68.4	-8.8	0.1	14.2
NC(=O)COC(=O)/C=C/c1ccc(Cl)cc1	0.0	5.6*	3.1	3.1	0.4	0.0
O=C(NCc1ccncc1)c1ccc(OC2CCN(C3CCSCC3)CC2)cc1	0.0	0.4	-0.3	5.4	·	·
COc1cccc(NC(=O)C(=O)NCc2cccnc2)c1	0.1	-0.2	-49.2	3.3	·	·
C=CCNC(=O)c1sc(=S)n(CCc2ccccc2)c1N	-0.2	5.2*	-34.3	8.5	0.2	0.8
O=C(NCc1nc(-c2ccncc2)n[nH]1)c1cccnc1Cl	1.0	1.1	17.4	0.0	·	·
CC(=O)Nc1ccc(S(=O)(=O)NC(N)=O)cc1	-0.1	-1.4	-5.8	-1.9	·	·
N#Cc1cc(C#N)c(SCC(=O)Nc2ccccc2Br)nc1N	-0.1	1.8	-17.8	3.6	·	·
Cc1cccc(C(=O)Nc2ncc(S(=O)(=O)c3ccc([N+](=O)[O-])cc3)s2)c1	-0.2	4.9*	-5.6	-4.2	0.2	7.8
COCCCNC(=O)c1cc(C(=O)NCCCOC)cc([N+](=O)[O-])c1	0.0	0.2	-10.4	-8.8	·	·
CCOC(=O)CSc1nnnn1-c1ccccc1F	0.5	-1.6	-1.2	6.0	·	·
COc1cc(C#N)c(NC(=S)N2CCCC2)cc1OC	0.1	5.4*	-1.1	6.7	-1.0	-2.8
COc1cc(/C=C2/NC(=O)NC2=O)ccc1OCc1cccc(C(=O)O)c1	-0.2	-2.5	22.8	-8.3	·	·
CC(=O)C1=C(O)C(=O)N(c2nc3ccccc3s2)C1c1ccc(C(C)C)cc1 (stereo unspecified)	0.0	-1.1	13.6	0.9	·	·
